Laboratory results as given in the supplement of paper PMC9694430.
Counter-ions that a name gives are not always drawn.

What was measured:
Assay in all cases: thermal shift delta Tm vs DMSO control; higher = stronger stabilization (binding)
Settings in all cases: 12.5 µM; protein concentration 2 µM
[1] = system: LOC_OS01G57100-cb003
Procedure, shortened: (§1)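 Heating from 25°C to 95°C at 0.05°C/s, fluorescence was recorded for 19.5 μl wells of 2 μM E. coli-expressed, purified rice kinase domain in 100 mM potassium phosphate pH 7.5, 150 mM NaCl, 10% glycerol and 5 × SYPRO Orange with compound in DMSO. Boltzmann fits gave melting temperatures for this differential scanning fluorimetry assay. The shift reported is the mean of three replicates against the DMSO-only protein.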

[2] = system: LOC_OS01G60330-cb001
Procedure, shortened: as §1

[3] = system: LOC_OS01G60700-cb002
Procedure, shortened: as §1

[4] = system: LOC_OS01G63280-cb003
Procedure, shortened: as §1

[5] = system: LOC_OS01G67340-cb003
Procedure, shortened: as §1

[6] = system: LOC_OS01G70970-cb002
Procedure, shortened: as §1

[7] = system: LOC_OS02G07810-cb001
Procedure, shortened: as §1

[8] = system: LOC_OS02G08530-cb003
Procedure, shortened: as §1

[9] = system: LOC_OS02G14120-cb001
Procedure, shortened: as §1

[10] = system: LOC_OS02G17970-cb001
Procedure, shortened: as §1
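Further: purified Escherichia coli-expressed rice kinase domain construct.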

| SMILES | thermal shift delta Tm [1] [°C] | thermal shift delta Tm [2] [°C] | thermal shift delta Tm [3] [°C] | thermal shift delta Tm [4] [°C] | thermal shift delta Tm [5] [°C] | thermal shift delta Tm [6] [°C] | thermal shift delta Tm [7] [°C] | thermal shift delta Tm [8] [°C] | thermal shift delta Tm [9] [°C] | thermal shift delta Tm [10] [°C] |
| --- | --- | --- | --- | --- | --- | --- | --- | --- | --- | --- |
| CCn1c(-c2nonc2N)nc2c(C#CC(C)(C)O)ncc(OC[C@H]3CCCNC3)c21 | 0.99 | 0.93 | 1.82 | -0.01 | -0.43 | 0.35 | 0.56 | 0.64 | 0.88 | -0.03 |
| N#CC[C@H](C1CCCC1)n1cc(-c2ncnc3[nH]ccc23)cn1 | 0.48 | 1.16 | 0.62 | 0.56 | 0.07 | 0.28 | 1.11 | 1.14 | 3.58 | 0.47 |
| C[C@H]1CNCCCN1S(=O)(=O)c1cccc2cncc(F)c12 [Ripasudil (K-115) hydrochloride dihydrate] | 0.7 | 1.17 | 1.6 | 0.79 | 0.45 | 0.28 | 1.1 | 0.65 | 1.57 | 1.75 |
| CCc1cncnc1N1CCN(Cc2nc3ccc(C(F)(F)F)cc3[nH]2)CC1 | 1.5 | 0.04 | 0.72 | 0.19 | -0.58 | 0.14 | 0.73 | 0.49 | -0.72 | 0.34 |
| O=c1ccc2ccc(O)c(O)c2o1 [Daphnetin] | 4.5 | 1.15 | 1.06 | 0.68 | 0.06 | 0.05 | 1.27 | 1.2 | 0.72 | 1.06 |
| C=CC(=O)Nc1cccc(Nc2nc(Nc3ccc(NC4CN(CCF)C4)cc3OC)ncc2C(F)(F)F)c1 | 0.4 | 0.07 | 0.83 | 0.2 | -0.31 | 0.87 | 0.93 | 3.91 | 1.12 | 0.41 |
| COc1cccc(-n2c(=O)[nH]c3cc(Cl)n(-c4ccc(-c5cccc(OC)c5O)cc4)c3c2=O)c1 | 1.57 | 1.05 | 0.6 | 0.13 | 0.2 | 0.23 | 0.79 | 0.98 | 0.81 | 0.69 |
| Cc1[nH]c(/C=C2\C(=O)Nc3ccc(S(=O)(=O)Cc4c(Cl)cccc4Cl)cc32)c(C)c1C(=O)N1CCC[C@@H]1CN1CCCC1 | 1.04 | 1.52 | 0.53 | 0.78 | 0.73 | 0.57 | 0.8 | 3.7 | 7.86 | 0.39 |
| Cc1ccc([N+](=O)[O-])cc1S(=O)(=O)N(C)/N=C/c1cnc2ccc(Br)cn12 | 3.41 | -0.03 | 1.24 | 1.7 | 3.58 | 4.2 | 0.51 | 6.04 | 9.06 | 1.2 |
| C=CC(=O)Nc1ccc2ncnc(Nc3ccc(OCc4cccc(F)c4)c(Cl)c3)c2c1 | 5.43 | 8.4 | 1.59 | 0 | 4.19 | 3.43 | 2.95 | 1.07 | 2.45 | 2.87 |
| Cc1ncc(-c2ccnc(Nc3ccc(S(C)(=O)=O)cc3)n2)n1C(C)C | 1.7 | 2.38 | 1.21 | 4.42 | 1.74 | 1.45 | 1.42 | 2.22 | 5.76 | 1.78 |
| COc1cc(OC)c(/C=C/S(=O)(=O)Cc2ccc(OC)c(NCC(=O)O)c2)c(OC)c1 | 0.72 | 0.72 | 1.27 | 0.67 | -0.23 | -0.1 | 1.48 | 0.79 | 0.49 | 0.94 |
| O=C(Cc1ccc(-c2ccc(OCCN3CCOCC3)cc2)cn1)NCc1ccccc1 | 1.17 | 0.12 | 1.18 | 0.26 | 0.62 | 0.16 | 0.92 | 0.7 | 0.08 | 1.17 |
| Cc1ccc(NC(=O)c2ccc(CN3CCN(C)CC3)cc2)cc1Nc1nccc(-c2cccnc2)n1 [Imatinib Mesylate (STI571)] | 1 | 0.66 | 0.7 | 0.06 | -0.58 | -0.12 | 0.51 | 1.09 | 0.52 | 0.04 |
| O=C(Nc1ccc(-c2ccnc(Nc3ccc(N4CCOCC4)cc3)n2)cc1)C1CCCN1 (stereo not given) | 0.26 | 0.51 | 1.22 | 0.08 | -0.06 | 0.39 | 0.59 | 0.66 | 3.38 | 0.54 |
| CN1c2ccccc2C(=O)Nc2cnc(Nc3ccc(N4CCC(O)CC4)cc3)nc21 | 0.2 | 1.06 | 0.97 | 2.56 | 1.01 | 2.61 | 0.39 | 0.74 | 11.1 | 0.53 |
| CCNC(=O)Nc1ccc(-c2nc(N3CCOC[C@@H]3C)c3c(n2)C(C)(C)S(=O)(=O)C3)cc1 | 2.26 | 0.52 | -0.02 | 0.04 | 0.5 | 0.57 | -0.58 | 0.6 | 1.4 | -0.21 |
| Cc1cc([C@@H](C)Nc2ccccc2C(=O)O)c2nc(N3CCOCC3)cc(=O)n2c1 | 1.15 | 0.75 | 0.5 | 0.68 | -0.15 | 0 | 1.33 | 0.42 | -0.15 | 0.98 |
| Fc1ccc2[nH]ccc2c1-c1nc(N2CCOCC2)c2sc(CN3CCN(CC4CC4)CC3)cc2n1 | 1.16 | 0.82 | 1.22 | 0.86 | 0.95 | 0.31 | 0.15 | 0.45 | 0.72 | 0.68 |
| CO[C@H]1C[C@@H]2CC[C@@H](C)[C@@](O)(O2)C(=O)C(=O)N2CCCC[C@H]2C(=O)O[C@H]([C@H](C)C[C@@H]2CC[C@@H](O)[C@H](OC)C2)CC(=O)[C@H](C)/C=C(\C)[C@@H](O)[C@@H](OC)C(=O)[C@H](C)C[C@H](C)/C=C/C=C/C=C/1C [Rapamycin (Sirolimus)] | 1.56 | 1.82 | 1.04 | 0.14 | -0.59 | 0.17 | 0.45 | 0.43 | 1 | 0.46 |

| SMILES | thermal shift delta Tm [1] [°C] | thermal shift delta Tm [2] [°C] | thermal shift delta Tm [3] [°C] | thermal shift delta Tm [4] [°C] | thermal shift delta Tm [5] [°C] | thermal shift delta Tm [6] [°C] | thermal shift delta Tm [7] [°C] | thermal shift delta Tm [8] [°C] | thermal shift delta Tm [9] [°C] | thermal shift delta Tm [10] [°C] |
| --- | --- | --- | --- | --- | --- | --- | --- | --- | --- | --- |
| Oc1cc(O)cc(/C=C/c2ccc(O)c(O)c2)c1 [Piceatannol] | -0.61 | 1.29 | 1.12 | 1.07 | 0.13 | 0.59 | 1.77 | 1.3 | 0.89 | 1.38 |
| Cc1c(CN2CCN(C(=O)[C@H](C)O)CC2)sc2c(N3CCOCC3)nc(-c3cnc(N)nc3)nc12 [Apitolisib (GDC-0980, RG7422)] | 0.9 | 0.98 | 0.46 | 0.4 | 0.25 | 0.37 | 1.43 | 1.01 | 0.42 | 1.03 |
| C=CC(=O)Nc1ccc2ncnc(Nc3cccc(Br)c3)c2c1 | 0.86 | 0.41 | 0.96 | -0.32 | -0.12 | 0.22 | 0.8 | 0.61 | -0.18 | 0.66 |
| O=C1c2ccc(Nc3ccc(F)cc3F)cc2CCc2ccc(OC[C@H](O)CO)cc21 [Skepinone-L] | 1.15 | 1.18 | 0.79 | 0.21 | 0.84 | 0.42 | -0.07 | 0.85 | 0.72 | 0.17 |
| CNC(=O)c1ccccc1Nc1nc(Nc2ccc(N3CCOCC3)cc2OC)ncc1Cl | 2.81 | 0.04 | 1.25 | 0.09 | 0.32 | 2.69 | 0.19 | 4.3 | 5.33 | 1.35 |
| NC1(Cc2ccc(Cl)cc2)CCN(c2ncnc3[nH]ccc23)CC1 | 2.25 | 2.06 | 0.71 | 0.51 | 0.58 | 0.53 | 0.47 | 1.24 | 1.88 | 0.79 |
| CCCNC(=O)Nc1ccc(Oc2ncnc3cc(OC)c(OC)cc23)cc1Cl | 0.3 | 0.97 | -0.2 | 0.14 | -0.13 | -0.25 | 0.93 | 1.15 | -0.1 | 0.04 |
| C[S+]([O-])c1ccc(-c2nc(-c3ccc(F)cc3)c(-c3ccncc3)[nH]2)cc1 (stereo not given) | 1.65 | 1.11 | 1.91 | 1.11 | -0.03 | 0.63 | 1.46 | 1.44 | 1.3 | 0.84 |
| O=c1cc(N2CCOCC2)oc2c(-c3ccc4c(c3)OCCO4)csc12 | 0.23 | 0.29 | -0.31 | 0.2 | 0.35 | 0.12 | -0.78 | 0.62 | 1.45 | -0.32 |
| COc1ccc(COc2ccc(Cc3cnc(N)nc3N)cc2OC)cc1 | -0.05 | 0.76 | 1.06 | 0.32 | 0.31 | 0.08 | 0.34 | -0.15 | 1.94 | 1.56 |
| Oc1ccc(Nc2nc(-c3ccc(Cl)cc3)cs2)cc1 | -1.22 | 2.57 | -0.25 | 3.13 | 0.86 | 1.06 | 0.81 | -0.94 | 0.14 | -0.04 |
| CCCS(=O)(=O)Nc1ccc(F)c(C(=O)c2c[nH]c3ncc(Cl)cc23)c1F | 0.54 | 2.26 | 1.16 | 5.8 | -0.05 | 2.74 | 1.49 | 0.84 | 1.51 | 0.28 |
| C[C@@H]1CN(C(=O)c2ccc(NC(=O)c3cc(O[C@H](C)c4c(Cl)ccc(F)c4Cl)c(N)nn3)cc2)C[C@H](C)N1 [Ensartinib (X-396)] | 4.79 | -0.22 | 0.66 | -0.05 | 7.25 | 0.84 | 0.09 | 2.29 | 12 | 0.57 |
| COc1cc(N2CCN(C)CC2)ccc1Nc1ncc2c(n1)N(C)c1ccccc1C(=O)N2 | 0.71 | 0.79 | 1.11 | 0.14 | 0.39 | 0.32 | 0.41 | 0.62 | 2.52 | 0.53 |
| Cc1cnc(Nc2ccc(OCCN3CCCC3)cc2)nc1Nc1cccc(S(=O)(=O)NC(C)(C)C)c1 | 2.1 | 1.83 | 0.56 | 0.21 | 0.84 | 2.94 | 0.5 | 2.64 | 7.4 | 0.44 |
| CCN1C(=O)CNc2ncc(-c3ccc(-c4nc[nH]n4)nc3C)nc21 | 1.53 | 0.57 | 0.53 | -0.65 | -0.28 | 0.01 | 0.72 | 0.04 | -0.7 | 0.77 |
| CCN(CC)CCNC(=O)c1c(C)[nH]c(/C=C2\C(=O)Nc3ccc(F)cc32)c1C [Sunitinib Malate] | 0.44 | 9.27 | 0.27 | 0.02 | 2.37 | 7 | -0.25 | 5.21 | 7.4 | -0.05 |
| CC(=O)Nc1nc(C)c(-c2ccc(Cl)c(S(=O)(=O)NCCO)c2)s1 | 1.34 | 1.21 | 0.76 | 0.53 | 0.18 | 0.09 | 1.61 | 0.77 | 1.19 | 0.97 |
| CNS(=O)(=O)C[C@H]1CC[C@H](N(C)c2[nH]cnc3nccc2-3)CC1 [Oclacitinib] | 1.69 | 4.38 | 1.12 | 2.6 | 2.18 | 1.16 | 0.11 | 2.49 | 4.19 | 1.21 |
